Assay results as given in PubChem BioAssay (Tox21).
Inconclusive results are not listed. The source made the active and inactive calls. Unless noted, calls follow the shape of the dose curve; as a rule, active = well fitted curve in the direction sought with a large enough effect in the repeat runs; inconclusive = weak or mixed curves; inactive = no such curve, though single readings can be large; an effect the other way counts as inactive or inconclusive.

Experiments:
[1] = molecular target: Retinoic acid receptor RXR-alpha (Homo sapiens) (UniProt P19793); test: qHTS assay to identify small molecule agonists of the RXR signaling pathway (AID 1159527; calls by dose curve; also: nearly all actives have a fitted effect of over 35% in size)
Sequence of Retinoic acid receptor RXR-alpha (Homo sapiens) (P19793 whole entry, looked up): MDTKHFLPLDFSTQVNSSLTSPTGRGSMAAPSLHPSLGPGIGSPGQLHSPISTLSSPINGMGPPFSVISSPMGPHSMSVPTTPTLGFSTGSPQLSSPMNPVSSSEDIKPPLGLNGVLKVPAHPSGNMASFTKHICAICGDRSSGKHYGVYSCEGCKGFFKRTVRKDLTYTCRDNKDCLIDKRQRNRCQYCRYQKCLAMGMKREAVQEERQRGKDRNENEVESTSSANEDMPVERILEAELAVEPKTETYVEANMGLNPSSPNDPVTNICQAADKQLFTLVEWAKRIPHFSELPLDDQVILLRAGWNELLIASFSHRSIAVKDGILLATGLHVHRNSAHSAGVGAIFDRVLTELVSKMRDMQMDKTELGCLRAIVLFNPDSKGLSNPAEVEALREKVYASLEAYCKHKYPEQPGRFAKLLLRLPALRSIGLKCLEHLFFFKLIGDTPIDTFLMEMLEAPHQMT
How it was run: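 Compounds in DMSO were added to RXR-alpha-UAS-bla HEK 293T cells kept in 2% charcoal-stripped serum, and incubated 16 hr at 37 C with 5% CO2. Reporter signal came from a 2 hr B/G FRET substrate step.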

[2] = qHTS assay to identify small molecule agonists of the RXR signaling pathway - cell viability counter screen (AID 1159529);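 also: HEK 293T cells carrying an RXR-alpha UAS beta-lactamase reporter; series mostly up to about 77 µM; nearly all actives have a fitted effect of over 50% in size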
How it was run: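 Counter screen: CellTiter-Glo luminescence. Cells: RXR-alpha-UAS-bla HEK 293T. Medium: 2% charcoal-stripped FBS. Treatment: 16 h, 37 C. Reagent incubation: 30 min, RT.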

[3] = qHTS assay to identify small molecule antagonists of the retinoid acid receptor (RAR) signaling pathway - cell viability counter screen (AID 1159551); also: nearly all actives have a fitted effect of over 35% in size
How it was run: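 Retinol-stimulated (1 uM final) C3RL4 cells, compound 6 h, 37 C; readout CellTiter-Glo luminescence (ATP) after 30 min RT incubation.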

[4] = qHTS assay to identify small molecule antagonists of the retinoic acid receptor (RAR) signaling pathway (AID 1159552; also: nearly all actives have a fitted effect of over 50% in size)
How it was run: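 Antagonism of retinol-induced RARE reporter activity was measured in C3RL4 cells. Exposure to compounds and 1 uM final retinol lasted 6 hr at 37 C, with luminescence as endpoint.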

[5] = qHTS assay to identify small molecule agonists of the retinoic acid receptor (RAR) signaling pathway (AID 1159553)
How it was run: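 Reporter readout comes from luciferase under RARE control in C3RL4 cells; compound exposure lasts 6 hr at 37 C in 5% CO2, and luminescence is recorded following a 30 min room-temperature incubation with reagent.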

[6] = qHTS assay to identify small molecule antagonists of the estrogen related receptor (ERR) signaling pathway from Tox21 library - cell viability counter screen (AID 1224834); also: nearly all actives have a fitted effect of over 30% in size
How it was run: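 After 17.5 h of compound exposure at 37 C, ERR cells are incubated with CellTiter-Fluor for 30 min and fluorescence intensity serves as the viability measure.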

[7] = molecular target: Luciferin 4-monooxygenase (Photinus pyralis) (UniProt P08659); test: qHTS assay to identify small molecule inhibitors of firefly luciferase (AID 1224835); also: series mostly up to about 120 µM; nearly all actives have a fitted effect of over 25% in size
Sequence of Luciferin 4-monooxygenase (Photinus pyralis) (P08659 whole entry, looked up): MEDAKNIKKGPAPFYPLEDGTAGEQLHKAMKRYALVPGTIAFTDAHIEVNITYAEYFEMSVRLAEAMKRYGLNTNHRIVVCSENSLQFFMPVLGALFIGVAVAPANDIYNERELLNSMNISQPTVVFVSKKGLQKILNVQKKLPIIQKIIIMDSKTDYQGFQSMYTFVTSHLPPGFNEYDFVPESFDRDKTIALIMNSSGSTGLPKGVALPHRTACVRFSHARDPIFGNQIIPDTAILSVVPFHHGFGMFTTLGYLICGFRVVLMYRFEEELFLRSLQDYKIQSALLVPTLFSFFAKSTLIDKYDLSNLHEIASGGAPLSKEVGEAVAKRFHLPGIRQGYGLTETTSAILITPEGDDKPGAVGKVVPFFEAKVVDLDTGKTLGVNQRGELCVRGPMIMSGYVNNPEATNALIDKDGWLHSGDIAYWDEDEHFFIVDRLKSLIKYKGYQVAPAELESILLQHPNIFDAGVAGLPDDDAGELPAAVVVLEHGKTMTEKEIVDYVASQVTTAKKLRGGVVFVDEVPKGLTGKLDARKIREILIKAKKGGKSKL
How it was run: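 Quantitative HTS format; KM concentrations of both substrates. Purified P. pyralis FLuc activity quantified from luminescence images.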

[8] = qHTS assay to identify small molecule agonists of the constitutive androstane receptor (CAR) signaling pathway - cell viability counter screen (AID 1224836); also: series mostly up to about 92 µM; nearly all actives have a fitted effect of over 45% in size
How it was run: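 Double-stable HepG2 hepatoma cells (hCAR plus CYP2B6-2.2kb) are treated for 23 h at 37 C with test compounds in 15-point concentration series. PK11195 at 0.75 uM final is co-added. Cell viability is quantified by CellTiter-Fluor.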

[9] = qHTS assay to identify small molecule antagonists of the constitutive androstane receptor (CAR) signaling pathway - cell viability counter screen (AID 1224837); also: series mostly up to about 92 µM; nearly all actives have a fitted effect of over 45% in size
How it was run: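 Counter screen run in HepG2-CYP2B6-hCAR cells: 4 hr settle, compound titration (15 concentrations) with 50 nM CITCO, 23 hr at 37 C/5% CO2, CellTiter-Fluor fluorescence.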

[10] = molecular target: Nuclear receptor subfamily 1 group I member 3 (Homo sapiens) (UniProt Q14994); test: qHTS assay to identify small molecule antagonists of the constitutive androstane receptor (CAR) signaling pathway (AID 1224838);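 also: HepG2 cells stably expressing hCAR with CYP2B6 luciferase reporter stimulated by CITCO; nearly all actives have a fitted effect of over 40% in size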
Sequence of Nuclear receptor subfamily 1 group I member 3 (Homo sapiens) (Q14994 whole entry, looked up): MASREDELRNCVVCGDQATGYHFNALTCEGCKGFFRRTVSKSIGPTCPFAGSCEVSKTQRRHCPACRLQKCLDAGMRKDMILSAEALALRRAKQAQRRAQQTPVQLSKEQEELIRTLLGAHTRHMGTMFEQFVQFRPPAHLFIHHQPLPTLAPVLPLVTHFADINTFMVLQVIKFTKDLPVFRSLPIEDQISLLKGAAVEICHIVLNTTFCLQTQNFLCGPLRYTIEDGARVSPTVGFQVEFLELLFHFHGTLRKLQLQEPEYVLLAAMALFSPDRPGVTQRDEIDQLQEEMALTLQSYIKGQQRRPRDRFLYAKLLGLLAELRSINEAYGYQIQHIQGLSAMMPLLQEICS
How it was run: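 Cell line: HepG2 double-stable for hCAR and CYP2B6-2.2kb reporter. Agonist: CITCO, 50 nM final. Compounds: 15 concentrations, 24 h, 37 C. Detection: ONE-Glo luminescence.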

[11] = molecular target: Nuclear receptor subfamily 1 group I member 3 (Homo sapiens) (UniProt Q14994); test: qHTS assay to identify small molecule agonists of the constitutive androstane receptor (CAR) signaling pathway (AID 1224839); also: nearly all actives have a fitted effect of over 15% in size; also: potency is read from the fitted curve at half-maximal effect;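 as to activation: HepG2 cells stably carrying human CAR and a CYP2B6 luciferase reporter; series mostly up to about 92 µM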
How it was run: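 Readout: firefly luciferase luminescence via ONE-Glo. System: HepG2 double-stable for hCAR and CYP2B6-2.2kb. Conditions: 15-point compound titration, PK11195 at 0.75 uM final, 24 h incubation.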

[12] = qHTS assay to identify small molecule antagonists of the estrogen related receptor signaling pathway with the pleiotropic PPARgamma coactivator (PGC) from Tox21 10K library - cell viability counter screen (AID 1224840; active = well fitted cell-killing curve with a large enough effect in the repeat runs, not every such curve was filed as active; also: nearly all actives have a fitted effect of over 40% in size)
How it was run: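 Following seeding of 2,000 PGC/ERR cells/well and 6 hours' incubation, test compounds were delivered in DMSO. The plates then sat 17.5 hours at 37 C before a fluorogenic live-cell protease reagent (CellTiter-Fluor) was read after 30 min.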

[13] = qHTS assay to identify small molecule antagonists of the estrogen related receptor signaling pathway with the pleiotropic PPARgamma coactivator (PGC) from Tox21 10K library (AID 1224841; call rule not given here; also: series mostly up to about 92 µM; actives are mostly falling curves and most rising ones were filed inactive; nearly all actives have a fitted effect of over 50% in size)
How it was run: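 qHTS antagonist format: PGC/ERR cells, 2k/well, compound in DMSO by pin transfer after 6 h attachment, 18 h treatment at 37 C, One-Glo luminescence read at 30 min.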

[14] = qHTS assay to identify small molecule agonists of the estrogen related receptor signaling pathway with the pleiotropic PPARgamma coactivator (PGC) from Tox21 10K library (AID 1224842); also: nearly all actives have a fitted effect of over 15% in size
How it was run: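 PGC/ERR reporter cells (NTP line) were seeded 2,000 per well, rested 6 h at 37 C/5% CO2, then pin-dosed with compounds in DMSO for 18 h at 37 C; luciferase read by One-Glo luminescence after 30 min at room temperature.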
% is scaled to controls: 0 for no effect and ±100 for the full control effect.

NC(=O)NS(=O)(=O)c1ccc(Cl)cc1
inactive: Potency [1] | Potency [2] | outcome [3] | Potency [4] | Potency [5] | Potency [6] | Potency [7] | Potency [8] | Potency [9] | Potency [10] | Potency [11] | Potency [12]

CCCS(=O)c1ccc2nc(NC(=O)OC)[nH]c2c1 (stereo not drawn)
inactive: Potency [1] | Potency [2] | outcome [3] | Potency [4] | Potency [5] | Potency [6] | Potency [7] | Potency [8] | Potency [9] | Potency [11] | Potency [12]

COC(=O)c1ccc(OC)cc1
inactive: Potency [1] | Potency [2] | outcome [3] | Potency [4] | Potency [5] | Potency [6] | Potency [7] | Potency [8] | Potency [9] | Potency [11] | Potency [12] | Potency [13] | Potency [14]

CCC1(C)NC(=O)NC1=O (stereo not drawn)
inactive: Potency [1] | Potency [2] | outcome [3] | Potency [4] | Potency [5] | Potency [6] | Potency [7] | Potency [8] | Potency [9] | Potency [12]

O=C(O[C@@H](C(=O)O)[C@@H](OC(=O)c1ccccc1)C(=O)O)c1ccccc1
inactive: Potency [1] | Potency [2] | outcome [3] | Potency [4] | Potency [5] | Potency [6] | Potency [7] | Potency [8] | Potency [9] | Potency [10] | Potency [11] | Potency [12] | Potency [14]

CCN1CC(CCN2CCOCC2)C(c2ccccc2)(c2ccccc2)C1=O (stereo not drawn)
inactive: Potency [1] | Potency [2] | outcome [3] | Potency [4] | Potency [5] | Potency [6] | Potency [7] | Potency [8] | Potency [9] | Potency [11] | Potency [12] | Potency [13] | Potency [14]

CN(CC1(C)CCCO1)S(=O)(=O)c1ccc(Cl)c(S(N)(=O)=O)c1 (stereo not drawn)
inactive: Potency [1] | Potency [2] | outcome [3] | Potency [4] | Potency [5] | Potency [6] | Potency [7] | Potency [8] | Potency [9] | Potency [12]

CCC(=O)Nc1ccc(O)cc1
inactive: Potency [1] | Potency [2] | outcome [3] | Potency [4] | Potency [5] | Potency [6] | Potency [7] | Potency [8] | Potency [9] | Potency [12]

C[C@@H]1CN(c2c(F)c(N)c3c(=O)c(C(=O)O)cn(C4CC4)c3c2F)C[C@H](C)N1
inactive: activation [1] 12.8% [at 15.8 µM] | activity change, negative = cytotoxicity [2] 8.39% [at 15.8 µM] | activity change, negative = cytotoxicity [3] 2.38% [at 19 µM] | activity, negative = inhibition [4] 6.27% [at 19 µM] | Potency [5] | viability change, negative = cytotoxic [6] -1.89% [at 19 µM] | activity change, negative = inhibition [7] 0.766% [at 23.6 µM] | viability change, negative = cytotoxic [8] -2.59% [at 19 µM] | activity change, negative = cytotoxicity [9] 0.653% [at 19 µM] | viability change, negative = cytotoxic [12] -4.64% [at 19 µM]

COc1cc(N)c(Cl)cc1C(=O)NC1CCN(Cc2ccccc2)CC1
inactive: Potency [1] | Potency [2] | outcome [3] | Potency [4] | Potency [5] | Potency [6] | Potency [7] | Potency [8] | Potency [9] | Potency [12]
active: Potency [11] 6.68 µM

O=C1C=CC(=O)O1
inactive: Potency [1] | Potency [2] | outcome [3] | Potency [4] | Potency [5] | Potency [6] | Potency [7] | Potency [8] | Potency [9] | Potency [12] | Potency [13] | Potency [14]

CCOc1ccc(NS(=O)(=O)c2ccc(N)cc2)nn1
inactive: Potency [1] | Potency [2] | outcome [3] | Potency [4] | Potency [5] | Potency [6] | Potency [7] | Potency [8] | Potency [9] | Potency [12]

CC(C)C(=O)OCC(C)(C)C(O)C(C)C (stereo not drawn)
inactive: Potency [1] | Potency [2] | outcome [3] | Potency [4] | Potency [5] | Potency [6] | Potency [7] | Potency [8] | Potency [9] | Potency [12]

Cc1onc(-c2ccccc2)c1C(=O)Cl
inactive: Potency [1] | Potency [2] | outcome [3] | Potency [4] | Potency [5] | Potency [6] | Potency [7] | Potency [9] | Potency [12]

CCN[C@H]1CN(CCCOC)S(=O)(=O)c2sc(S(N)(=O)=O)cc21
inactive: Potency [1] | Potency [2] | outcome [3] | Potency [4] | Potency [5] | Potency [6] | Potency [7] | Potency [8] | Potency [9] | Potency [11] | Potency [12]

N#Cc1ccc(C(c2ccc(C#N)cc2)n2cncn2)cc1
inactive: Potency [1] | Potency [2] | outcome [3] | Potency [4] | Potency [5] | Potency [6] | Potency [7] | Potency [8] | Potency [9] | Potency [12]

COc1cc(C)ccc1C(C)C
inactive: Potency [1] | Potency [2] | outcome [3] | Potency [4] | Potency [5] | Potency [6] | Potency [7] | Potency [8] | Potency [9] | Potency [12] | Potency [13] | Potency [14]

CC/C=C\CCOC(=O)C(C)C
inactive: Potency [1] | Potency [2] | outcome [3] | Potency [4] | Potency [5] | Potency [6] | Potency [7] | Potency [8] | Potency [9] | Potency [12]

CCOC(=O)c1ccccc1O
inactive: Potency [1] | Potency [2] | outcome [3] | Potency [4] | Potency [5] | Potency [6] | Potency [7] | Potency [8] | Potency [9] | Potency [12] | Potency [13] | Potency [14]

CCc1nnc(NS(=O)(=O)c2ccc(N)cc2)s1
inactive: Potency [1] | Potency [2] | outcome [3] | Potency [4] | Potency [5] | Potency [6] | Potency [7] | Potency [8] | Potency [9] | Potency [11] | Potency [12] | Potency [13] | Potency [14]

O=[N+]([O-])c1nccn1CO[C@@H](CO)[C@H](O)CO
inactive: Potency [1] | Potency [2] | outcome [3] | Potency [4] | Potency [5] | Potency [6] | Potency [7] | Potency [8] | Potency [9] | Potency [12] | Potency [13] | Potency [14]

CCCCCCCCCC/C=C/C#N
inactive: Potency [1] | Potency [2] | outcome [3] | Potency [4] | Potency [5] | Potency [6] | Potency [7] | Potency [8] | Potency [9] | Potency [10] | Potency [11] | Potency [12] | Potency [13] | Potency [14]
